PubChem BioAssay AID1117319 (Southern Research Institute, 2015)
“And” between values parts separate entries of the source, which are not always exact repeats. Identical values can stand only once. In all, about 260,000 compounds went through this assay and about 1,500 (0.58%) were called active. Roughly 5% stayed inconclusive and do not appear here.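 The calls were made as follows: active = inhibition above a set limit at one or more doses, reproduced on every date tested; inconclusive = results disagree between test dates, or hit never tested in dose response; inactive = the rest.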 These entries were drawn from the full list. Results with a measured potency or affinity are listed apart.

Target: Virion infectivity factor (Human immunodeficiency virus type 1 group M subtype B (isolate BH10)) + Virion infectivity factor (Human immunodeficiency virus type 1 group M subtype B (isolate BRU/LAI)) + Virion infectivity factor (Human immunodeficiency virus type 1 group M subtype B (isolate PCV12)) + Virion infectivity factor (Human immunodeficiency virus type 1 group M subtype B (isolate HXB2)) + DNA dC->dU-editing enzyme APOBEC-3G (Homo sapiens) (UniProt P69720+P69721+P69722+P69723+Q9HC16)
Test: inhibitors of Vif binding to APOBEC3G peptide, primary screen, biochemical, TR-FRET, GST-Vif 1-94, biotin-A3G peptide, dose response retest (AID 1117319);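 also: Vif residues 1-94 fused to GST binding biotinylated APOBEC3G peptide 110-148; 0% = full assay without inhibitor and 100% = GST in place of GST-Vif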
Conditions: stronger effect = higher value

inhibition, inactive:
COC(=O)c1cc(C)ccc1/C=C1/Cc2c(C)cc(C)cc2C1=O -4.06%, CC1CC1C(=O)OCC(=O)Nc1ncc(Cl)cc1Cl (centres undefined) 6.04%, CCc1cc(=O)n2[nH]c(C)c(-c3ccc(OC)cc3)c2n1 -3.08%, CCCc1cc(=O)n2[nH]c(C)c(-c3ccccc3OC)c2n1 -0.45%, COc1ccc(S(=O)(=O)N2CCC(C(=O)NCCC(=O)NCc3cccnc3)CC2)cc1 -0.14%, Cc1noc(C)c1CCC(=O)Nc1cc(C(=O)O)ccc1Cl 4.29%, Cc1ccc(NC(=O)CN2C(=O)N/C(=C/c3ccc(C)o3)C2=O)cc1 30.9%, Cc1ccc(NC(=O)CN2C(=O)N/C(=C/c3ccc4c(c3)OCCO4)C2=O)cc1 -0.54%, CCC1=NN2C(=N)/C(=C\c3cccn3-c3ccc(Cl)cc3)C(=O)N=C2S1 0.75%, CCC1=NN2C(=N)/C(=C/c3c(C)nn(-c4ccccc4)c3Cl)C(=O)N=C2S1 6.74%, CCC1=NN2C(=N)/C(=C\c3cccn3-c3ccc(C)c(C)c3)C(=O)N=C2S1 2.9%, CCCC1=NN2C(=N)/C(=C\c3cc(C)n(-c4cccc(C)c4)c3C)C(=O)N=C2S1 -10.2%, CC1=NN2C(=N)/C(=C\c3ccc(SCc4ccccc4)o3)C(=O)N=C2S1 26.3%, N=C1/C(=C\c2ccc(SCc3ccccc3)o2)C(=O)N=C2SC=NN12 1.67%, N=C1/C(=C\c2ccc(SCc3ccccc3)o2)C(=O)N=C2SC(CC(=O)N3CCOCC3)=NN12 18.9%, N=C1/C(=C\c2ccc(OC(=O)c3ccco3)cc2)C(=O)N=C2SC=NN12 2.2%, CCn1c(C(=O)O)c(S(=O)(=O)c2ccc(Cl)cc2)c2ccccc21 -1.5%, Nc1nnc(SCC(=O)OCc2ccccc2)s1 11.6%, COc1ccc(CCNC(=O)CN2C(=O)NC(c3ccccc3)(c3ccccc3)C2=O)cc1 2.71%, COc1ccc(-c2csc(N(CCc3ccccc3)C(=O)COc3ccccc3)n2)cc1 -2.24%, O=C1CC(c2ccccc2)NC(=S)N1 (centres undefined) 0.02%, Cc1ccc(/C=c2\sc3n(c2=O)CN(c2cccc(Br)c2)CN=3)o1 27.7%, Cc1onc(-c2ccccc2)c1C(=O)N1CCN(c2ccc([N+](=O)[O-])cc2)CC1 -0.35%, O=C1N(Cc2cccc(Cl)c2)C[C@@H]2C[C@@H](c3c[nH]c4ccccc34)N3CCC[C@@]123 0.3%, Cc1ccc(C(=O)OCC(=O)NCc2ccccc2)cc1S(=O)(=O)N1CCCCC1 -8.21%, Cn1c(N2C(=O)CC(Cc3ccccc3)C2=O)nc2ccccc21 (centres undefined) -1.11%, O=C1NC(=O)C(=Cc2ccco2)S1 -2.41%, O=C1NC(=S)SC1=Cc1ccccc1Cl 1.68%, Cc1sc2ncn(-n3c(C)ccc3C)c(=O)c2c1C 5.69%, COc1ccccc1-n1c(CNC(=O)c2ccco2)nnc1SCC(=O)Nc1ccc(F)cc1 -4.03%, Cc1nc2[nH]c(=S)[nH]c(=O)c2nc1C 17.2%, O=c1[nH]c(=S)[nH]c2nccnc12 -0.53%, COc1cc(C(=O)Nc2c(C)cc(C)cc2C)c([N+](=O)[O-])cc1OC -0.83%, O=C(CCc1nnc(CCCCc2ccccc2)o1)N1CCCC(O)C1 (centres undefined) 20%, O=C(CNc1n[nH]c(=O)[nH]c1=O)N/N=C/c1ccccc1 -4.54%, COc1cc(/C=N/NC(=O)CNc2n[nH]c(=O)[nH]c2=O)ccc1OCc1ccccc1 2.21%, COc1ccc(C(CNC(=O)c2ccc(OCC3CCCO3)cc2)N2CCOCC2)cc1 (centres undefined) -4.51%, CCCn1c(NC(=O)CSCC(=O)Nc2cc(C)on2)nc2ccccc21 -0.74%, c1coc(-c2nc3ccccc3s2)c1 1.82%, c1coc(-c2cnc3ccccc3n2)c1 -5.45%, COc1ccc2nc3ccccc3nc2c1 0.36%, c1coc(-c2ncc[nH]2)c1 0.85%, c1coc(Cn2c(-c3ccco3)nc3ccccc32)c1 6.18%, S=c1nc(-c2ccco2)[nH][nH]1 6.53%, CCn1c(-c2ccco2)nc2ccccc21 0.82%, COc1ccc2nc3c(nc2c1)CCCC3 -1.28%, COc1ccc(N(C(=O)c2ccco2)C(C(=O)NC2CCCC2)c2ccco2)cc1OC (centres undefined) 0.94%, COc1ccccc1/C=C/C(=O)OCC(=O)NC(=O)NC1CCCC1 -1.97%, CCn1cc(Cl)c(C(=O)Nc2cccc(C(F)(F)F)c2)n1 -0.07%, CC1(C)CC(NC(=O)COc2ccc([N+](=O)[O-])cc2)CC(C)(C)N1 -0.99%, CC(C(=O)O/N=C(\N)c1cccnc1)c1ccc([N+](=O)[O-])cc1 (centres undefined) -1.85%, COc1cc(/C=C/C(=O)OCC(=O)c2ccc(S(=O)(=O)N3CCCCC3)cc2)cc(OC)c1OC -29.8%, Cc1ccc(OCCSc2nc(NC(C)C)nc(NC(C)C)n2)cc1 -8.83%, CC(C)(C)NC(=O)CN1CCN(C(=O)CCl)CC1 -2.69%, Cc1oc2ccc(O)c(CN3CCOCC3)c2c1C(C)O (centres undefined) -6.07%, COCCN1C(=O)CC(NNC(=O)c2ccc(S(=O)(=O)N3CCCC3)cc2)C1=O (centres undefined) 8%, CCCC(C)NC(=O)c1ccc(-c2ccccc2)cc1 (centres undefined) -5.95%, Nc1nnc(-c2ccco2)s1 15.6%, Nc1nc(-c2ccco2)cs1 -0.78%, CCOC(=O)c1cnc(-n2nc(C)cc2C)[nH]c1=O -8.45%, Cc1sc(-c2ccccn2)nc1OC(=O)c1ccc(Cl)c(Cl)c1 -6.3%, O=C(COC(=O)c1c2c(nc3ccccc13)/C(=C/c1cccc([N+](=O)[O-])c1)CCC2)NC1CCS(=O)(=O)C1 (centres undefined) 29.1%, CC1CCCCC1NC(=O)COC(=O)c1c2c(nc3ccccc13)/C(=C\c1ccco1)CC2 (centres undefined) 4.28%, CN(CCC#N)C(=O)COC(=O)c1nn(-c2ccccc2)c(=O)c2ccccc12 -3.88%, CC1CCCCC1NC(=O)COC(=O)c1ccc2ccccc2n1 (centres undefined) -3.73%, CN1CCc2nc3ccccc3c(C(=O)OCC(=O)N(CCC#N)c3ccccc3)c2C1 -5.14%, CCc1nc2ccccc2c(C(=O)OCC(=O)NC2CCCC2)c1C 4.22%, Cc1ccc(N(Cc2ccccc2)C(=O)c2cccc(S(=O)(=O)N3CC(C)OC(C)C3)c2)cc1 (centres undefined) 5.98%, CCCCc1nnc(NC(=O)Cc2ccc(S(=O)(=O)N3CCOCC3)s2)s1 -4.48%, CCc1ccc(CN(C)C(C)C(=O)NCc2ccccc2)cc1 (centres undefined) -5.54%, CCOC(=O)c1oc2cc(C)cc(C)c2c1C 12.6%, C[C@]1(C(=O)NCCN2CCOCC2)C=C[C@@H](Cc2ccccc2)N1C(=O)c1ccccc1 -2.79%, N#Cc1cnc(N)c(Br)c1 -0.24%, COc1ccc(-n2c(=S)[nH]c3cc(C(=O)NCc4cccnc4)ccc3c2=O)cc1 -1.63%, Fc1cccc(F)c1-n1c(CN2CCOCC2)csc1=S -4.65%, C/C(N)=C(/C#N)C(=O)CSc1nnc(Nc2ccccc2C)s1 5.27%, C/C(N)=C(/C#N)C(=O)CSc1nnc(Nc2cccc(C)c2)s1 29.1%, Cn1c(SCC(=O)NCc2ccc3c(c2)OCO3)nnc1-c1cc2ccccc2cc1O 5.67%, CCNc1nc(NCC)nc(SCC(C)=O)n1 1.47%, O=C(CCc1c[nH]c2ccccc12)NCc1ccco1 14.9%, O=C(Cc1c[nH]c2ccccc12)NCc1ccco1 -2.84%, O=C(NCc1ccccc1F)c1ccc(S(=O)(=O)NCc2ccco2)cc1 1.91%, NS(=O)(=O)c1ccc(CNC(=O)c2ccc(S(=O)(=O)NCc3ccco3)cc2)cc1 -7.37%, O=C(NCCc1ccccc1)c1nc2ncccn2n1 8.66%, COc1ccc(NC(=O)CCNS(=O)(=O)c2cccc3nonc23)cc1Cl 7.84%, COc1ccc(/C=C(/CC(=O)NCc2ccc(Cl)cc2)c2nc3ccccc3s2)cc1 2.71%, COc1ccccc1/C=C(/CC(=O)NCc1ccc(F)cc1)c1nc2ccccc2s1 -7%, COc1ccc(Cl)cc1C(=O)Nc1ccccc1N1CCN(C)CC1 1.41%, O=C(Nc1ccc(C(=O)O)cc1)/C(=C\c1ccco1)NC(=O)c1ccccc1 26.2%, COC(=O)/C(=C/c1ccco1)NC(=O)c1ccccc1 11.2%, Fc1ccc(-c2cc(C(F)(F)F)nc(-n3cccn3)n2)cc1 21.7%, CCc1ccc2[nH]c(=O)c(C(c3nnnn3CCOC)N3CCN(c4ccccc4)CC3)cc2c1 (centres undefined) 9.41% and 22.6%, CCc1ccc2[nH]c(=O)c(C(c3nnnn3CCOC)N3CCN(c4ccc(F)cc4)CC3)cc2c1 (centres undefined) 9.01% and 16.1%, Cc1ccc(SCC(=O)NNC(=O)CCS(=O)(=O)c2ccc(C)cc2)cc1 -4.89%
